# High-throughput results from PubChem.
# Compounds with a hit are over-represented: about 2.2% of the library has one in this group of screens.
# aSyn UTR inh: 5' untranslated region of α-synuclein, MLPCN primary screen; actives 0.82% (n = 300,000); inhibition, % (tested at 7.5 µM); alpha-synuclein 5'UTR reporter, inhibitor activity; in the data active = inhibition above about 60%;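 also: H4 neuroglioblastoma cells stably carrying SNCA 5'UTR luciferase fusion; 0% = DMSO wells and 100% = positive control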
# BaF3 tox: counter-screen for JAK2V617F inhibitors: parental Ba/F3 viability inhibitors | CellTiter-Glo ATP luminescence | inhibition, % at 5.6 µM | actives 1.1% (n = 220,000);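 active = inhibition above a per-campaign cutoff, the mean inhibition of all tested compounds plus 3 SD, cut at about 27% in these data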;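 also: 0% = DMSO wells and 100% = JAK Inhibitor I control wells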
# IEC-6 tox: kills IEC-6 intestinal cells in KLF5 counter-screen | actives 0.78% (n = 290,000) | IEC-6 cytotoxicity, luminescence viability | inhibition, % at 5 µM;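 also: 0% = plate median of test compound wells and 100% = cytotoxic reference compound wells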
# Ba/F3 V617F tox: reduce viability of Ba/F3 cells dependent on JAK2V617F; Ba/F3 EpoR-JAK2V617F viability, ATP luminescence; inhibition, % at 5.6 µM; actives 1.1% (n = 220,000); AID 1446;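 active = inhibition above the campaign mean plus 3 SD over all tested compounds, cut at about 24% in these data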;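 also: cytokine-independent growth of Ba/F3 cells driven by EpoR plus mutant JAK2; 0% = DMSO-treated cells and 100% = JAK inhibitor I control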
# APP transl inh: APP translation inhibition. actives 0.82% (n = 190,000). SH-SY5Y APP 5'UTR-luciferase reporter, luminescence. AID 1285. inhibition, % at 2 µM;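 active = inhibition above a set limit, derived from the sample mean plus 3 SD, cut at about 45% in these data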
# KLF5 inh: suppresses KLF5 promoter-driven expression | DLD-1 KLF5 promoter-luciferase reporter, luminescence | inhibition, % at 5 µM | actives 0.23% (n = 290,000) | AID 1700;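 active = inhibition above a per-plate limit of that plate's mean compound inhibition plus 3 SD, cut at about 60% in these data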;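 also: 0% = DMSO wells and 100% = LY294002 at 200 µM; higher means less KLF5 promoter-driven luciferase light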
# IEC-6 cytotox cf: IEC-6 cytotoxicity, confirmation assay | shares compounds with IEC-6 tox | IEC-6 rat intestinal epithelial viability, luminescence | inhibition, % at 5 µM | actives 63% (n = 1,900) | AID 1907;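 also: 0% = vehicle and 100% = reference cytotoxic drug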
# * marks the source's active call; other numbers are inactive results; / = not tested or not shown. Rule as the data show it, unless noted: active = inhibition above about 22%; inactive = the rest.
SMILES,aSyn UTR inh,BaF3 tox,IEC-6 tox,Ba/F3 V617F tox,APP transl inh,KLF5 inh,IEC-6 cytotox cf
CC(=O)/C(C#N)=C1\NC(=O)C(Cc2cc(Cl)ccc2Cl)S1 (stereo not drawn),-2,5,74*,-2,/,24,47*
Cc1ccc(CN(C(=O)c2ccc(Cl)c([N+](=O)[O-])c2)C2CCS(=O)(=O)C2)o1 (stereo not drawn),-18,/,6,/,/,-16,/
CC(=O)n1cc(Nc2ccccc2C(=O)O)c2ccccc21,33,1,3,-2,-7,-5,/
O=C(CSc1cccc[n+]1[O-])c1cc2ccccc2o1,-101,0,25*,-2,-31,-28,-2
Cc1ccccc1NC(=O)CSc1nc2scc(C)c2c(=O)[nH]1,-8,/,37*,/,/,-16,21
C=CCSc1nccc(-c2nn(-c3ccc(C)cc3)ccc2=O)n1,61,46*,39*,37*,88*,20,34*
COc1ccccc1C(=O)Nc1ccc2c(c1)nc(CCNC(=O)c1ccccc1)n2C,-10,76*,60*,85*,/,45,43*
COc1cc2ncnc(NCc3cc(F)ccc3F)c2cc1OC,15,/,37*,/,/,4,21
O=C(CCN1C(=O)/C(=C/c2ccccc2F)SC1=S)NCCCn1ccnc1,9,/,6,/,/,-11,/
COc1ccc(N(CC(=O)Nc2cc(Cl)ccc2C)S(=O)(=O)c2c(C)noc2C)cc1,78*,/,64*,/,/,43,44*
N=c1c(C(=O)NC2CCCCC2)cc2c(=O)n3ccccc3nc2n1Cc1ccco1,-28,/,42*,/,/,3,10
COc1ccccc1Nc1c2c(nc3ccccc13)CCC2,19,/,48*,/,/,14,31*
COc1cc(C(=O)OCc2nc3ccsc3c(=O)[nH]2)c([N+](=O)[O-])cc1OC,1,/,/,/,/,/,/
O=S(=O)(Nc1ccc(N2CCCCC2)cc1)c1ccc(F)cc1,-25,0,1,-2,/,-17,/
O=C(NC12CC3CC(CC(C3)C1)C2)c1ccc([N+](=O)[O-])o1,-200,/,66*,/,/,15,25*
COC(=O)c1ccc(-n2c(C)cc(C(=O)CSc3cccc[n+]3[O-])c2C)cc1,-6,2,8,0,-13,6,/
CC1CC(=O)Nc2ccccc2N1S(=O)(=O)c1ccc(F)cc1F (stereo not drawn),-3,0,-1,-2,/,9,/
Cc1oc2ccccc2c1CC(=O)NCCCN(C)C,-2,1,-1,-5,/,-2,/
O=C1CC(c2ccccc2)CC(O)=C1C=NCc1ccccc1Cl (stereo not drawn),-6,29*,31*,43*,61*,51,30*
Cc1nn(C)cc1C(C(=O)NC1CCCCC1)N(Cc1ccccc1Cl)C(=O)c1cnccn1 (stereo not drawn),0,-2,0,0,-5,-22,/
CCOC(=O)C1CCN(CC(O)COCc2ccccc2)CC1 (stereo not drawn),-1,/,2,/,/,2,/
Cc1ccccc1C(=O)Nc1cc(-c2cc(C(C)(C)C)oc2C)nn1C,12,2,-6,-3,/,-3,/
CCn1c(Cl)c(C=O)s/c1=N\S(=O)(=O)c1ccccc1,-55,103*,96*,99*,/,22,91*
Clc1ccc(CSc2nnc(-c3ccc4c(c3)OCO4)o2)cc1,-4,5,-2,-3,4,-37,/
O=C1C(=O)N(CCN2CCOCC2)C(c2ccc([N+](=O)[O-])cc2)/C1=C(/O)c1ccc2c(c1)OCO2 (stereo not drawn),-24,/,-1,/,/,3,/
SMILES,aSyn UTR inh,BaF3 tox,IEC-6 tox,Ba/F3 V617F tox,APP transl inh,KLF5 inh,IEC-6 cytotox cf
CCOc1cc(/C=C2\CN(CC)C/C(=C\c3ccc(O)c(OCC)c3)C2=O)ccc1O,102*,/,74*,/,/,19,23*
CC1CCc2nc(NC(=O)C3CC3)sc2C1 (stereo not drawn),-138,4,2,-4,-21,-63,/
CC1=CC(C)(C)N(S(=O)(=O)c2ccc(C)cc2)c2cc(C)ccc21,52,85*,92*,82*,96*,60,61*
Cc1ccc(NC(=S)N(CCCN2CCOCC2)Cc2ccco2)cc1Cl,-12,20,6,5,6,-4,/
COc1ccc(C)cc1NC(=O)c1nnn(Cc2cc(C)ccc2C)c1N,30,0,4,-2,13,-4,/
COc1ccc(N2CCN(CCCn3c(=S)[nH]c4ncccc4c3=O)CC2)cc1,25,5,30*,0,1,-2,19
COc1cc(/C=N/NC(=S)NC2CC3C=CC2C3)cc(OC)c1OC (stereo not drawn),10,-6,28*,4,/,-21,2
